The list shows a part of the results. The hit rate among all sequences tested is not known here.
Target: furin, P09958
Test: furin cleavage Z-score vs untreated control; higher = more cleavage, active = 3.5 or more, inactive = 1 or less, 8 variable residues between constant flanks
Procedure, shortened: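 Abundance of DNA freed from bead-bound 8-mer peptide–cDNA fusions by purified furin was measured as sequencing read counts after PCR adapter tagging. Cutting ran 7.5, 15 or 30 min in 0.01 ml of 50 mM HEPES pH 7.5 with CaCl2 and NaCl at 1:10 enzyme:substrate. The cleavage Z-score expresses these log counts against furin-free reactions after lowess adjustment and median absolute deviation scaling.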

furin, P09958, sequence (P09958 whole entry): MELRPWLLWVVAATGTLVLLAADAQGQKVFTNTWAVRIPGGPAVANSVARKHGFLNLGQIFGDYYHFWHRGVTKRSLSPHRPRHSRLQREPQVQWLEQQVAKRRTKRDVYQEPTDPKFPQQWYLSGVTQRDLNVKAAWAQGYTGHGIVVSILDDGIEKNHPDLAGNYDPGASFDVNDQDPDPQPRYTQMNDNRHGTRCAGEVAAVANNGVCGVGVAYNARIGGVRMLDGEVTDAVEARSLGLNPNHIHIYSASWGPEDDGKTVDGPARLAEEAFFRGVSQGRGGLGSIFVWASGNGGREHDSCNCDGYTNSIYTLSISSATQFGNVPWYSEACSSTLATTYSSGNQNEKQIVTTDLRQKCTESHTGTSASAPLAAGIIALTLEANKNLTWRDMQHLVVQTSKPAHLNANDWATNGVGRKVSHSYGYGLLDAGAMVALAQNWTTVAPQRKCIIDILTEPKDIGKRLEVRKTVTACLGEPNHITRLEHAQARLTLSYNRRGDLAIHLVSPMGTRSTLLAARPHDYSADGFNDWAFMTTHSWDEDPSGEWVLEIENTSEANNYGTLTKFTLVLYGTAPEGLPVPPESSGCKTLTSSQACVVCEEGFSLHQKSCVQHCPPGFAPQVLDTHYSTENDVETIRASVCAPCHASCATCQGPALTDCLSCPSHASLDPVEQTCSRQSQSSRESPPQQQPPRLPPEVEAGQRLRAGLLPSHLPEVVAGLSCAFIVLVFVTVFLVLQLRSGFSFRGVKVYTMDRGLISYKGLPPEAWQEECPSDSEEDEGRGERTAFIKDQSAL

CAREFRIIFDAGNASASA [FS-2002]
furin cleavage Z-score (7.5 min): -0.0827 (inactive) | furin cleavage Z-score (15 min): -0.962 (inactive) | furin cleavage Z-score (30 min): -0.343 (inactive)

CAPCEPEPDVAGNASASA [HC1241]
furin cleavage Z-score (7.5 min): -0.464 (inactive) | furin cleavage Z-score (15 min): 0.432 (inactive) | furin cleavage Z-score (30 min): -0.805 (inactive)

CATTPVSGSWAGNASASA [HC43]
furin cleavage Z-score (7.5 min): -0.371 (inactive) | furin cleavage Z-score (15 min): 0.0296 (inactive) | furin cleavage Z-score (30 min): 0.074 (inactive)

CAEVETSTWVAGNASASA [HC2192]
furin cleavage Z-score (7.5 min): -0.139 (inactive) | furin cleavage Z-score (15 min): -0.872 (inactive) | furin cleavage Z-score (30 min): -0.676 (inactive)

CAEVVVSTWVAGNASASA [HC123]
furin cleavage Z-score (7.5 min): 0.0781 (inactive) | furin cleavage Z-score (15 min): -2.67 (inactive) | furin cleavage Z-score (30 min): -0.513 (inactive)

CAVALRRRRHAGNASASA [FS-1577]
furin cleavage Z-score (7.5 min): 11.1 (active) | furin cleavage Z-score (15 min): 12.6 (active) | furin cleavage Z-score (30 min): 9.5 (active)

CAPISRRRRHAGNASASA [FS-69]
furin cleavage Z-score (7.5 min): 10.5 (active) | furin cleavage Z-score (15 min): 12.1 (active) | furin cleavage Z-score (30 min): 10.2 (active)

CAETMRRRRHAGNASASA [FS-928]
furin cleavage Z-score (7.5 min): 10.4 (active) | furin cleavage Z-score (15 min): 11.7 (active) | furin cleavage Z-score (30 min): 10 (active)

CAVILLMCAVAGNASASA [HC597]
furin cleavage Z-score (7.5 min): -0.0828 (inactive) | furin cleavage Z-score (15 min): -1.86 (inactive) | furin cleavage Z-score (30 min): -1.55 (inactive)

CAYMNRRRRHAGNASASA [FS-320]
furin cleavage Z-score (7.5 min): 5.9 (active) | furin cleavage Z-score (15 min): 7.94 (active) | furin cleavage Z-score (30 min): 6.26 (active)

CAELITSCSSAGNASASA [HC1551]
furin cleavage Z-score (7.5 min): -0.448 (inactive) | furin cleavage Z-score (15 min): 0.888 (inactive) | furin cleavage Z-score (30 min): -0.654 (inactive)

CACRASGVLTAGNASASA [HC1510]
furin cleavage Z-score (7.5 min): -0.191 (inactive) | furin cleavage Z-score (15 min): -0.919 (inactive) | furin cleavage Z-score (30 min): -0.424 (inactive)

CAPVVTSTWVAGNASASA [HC2159]
furin cleavage Z-score (7.5 min): 0.805 (inactive) | furin cleavage Z-score (15 min): 0.48 (inactive) | furin cleavage Z-score (30 min): 0.275 (inactive)

CAEVFCVQPEAGNASASA [HC1442]
furin cleavage Z-score (7.5 min): -0.865 (inactive) | furin cleavage Z-score (15 min): -0.957 (inactive) | furin cleavage Z-score (30 min): -0.965 (inactive)

CAMMSRIFRHAGNASASA [FS-1236]
furin cleavage Z-score (7.5 min): -0.468 (inactive) | furin cleavage Z-score (15 min): -0.194 (inactive) | furin cleavage Z-score (30 min): 1.99

CAMKIRRRRHAGNASASA [FS-275]
furin cleavage Z-score (7.5 min): 6.27 (active) | furin cleavage Z-score (15 min): 6.38 (active) | furin cleavage Z-score (30 min): 5.11 (active)

CAVACCSMSYAGNASASA [HC2003]
furin cleavage Z-score (7.5 min): -0.939 (inactive) | furin cleavage Z-score (15 min): 1.22 | furin cleavage Z-score (30 min): 0.305 (inactive)

CARMKRVWDRAGNASASA [FS-2722]
furin cleavage Z-score (7.5 min): 2.92 | furin cleavage Z-score (15 min): -0.324 (inactive) | furin cleavage Z-score (30 min): 0.97 (inactive)

CARMKRYILHAGNASASA [FS-2222]
furin cleavage Z-score (7.5 min): 2.82 | furin cleavage Z-score (15 min): 6.82 (active) | furin cleavage Z-score (30 min): 8.57 (active)

CARMKRESLMAGNASASA [FS-3228]
furin cleavage Z-score (7.5 min): 9.24 (active) | furin cleavage Z-score (15 min): 10.5 (active) | furin cleavage Z-score (30 min): 11.4 (active)

CARMKREITTAGNASASA [FS-2047]
furin cleavage Z-score (7.5 min): 9.07 (active) | furin cleavage Z-score (15 min): 9.89 (active) | furin cleavage Z-score (30 min): 7.88 (active)

CARMKRILQRAGNASASA [FS-2720]
furin cleavage Z-score (7.5 min): 0.0731 (inactive) | furin cleavage Z-score (15 min): 1.31 | furin cleavage Z-score (30 min): 0.696 (inactive)

CARKKKEEEMAGNASASA [FS-2264]
furin cleavage Z-score (7.5 min): -1.03 (inactive) | furin cleavage Z-score (15 min): -1.15 (inactive) | furin cleavage Z-score (30 min): -0.39 (inactive)

CARMKREDLNAGNASASA [FS-2718]
furin cleavage Z-score (7.5 min): 11.1 (active) | furin cleavage Z-score (15 min): 11.1 (active) | furin cleavage Z-score (30 min): 9.09 (active)

CAEAADAILHAGNASASA [HC268]
furin cleavage Z-score (7.5 min): 1.3 | furin cleavage Z-score (15 min): -1.15 (inactive) | furin cleavage Z-score (30 min): 0.548 (inactive)

CATTPCTGSWAGNASASA [HC76]
furin cleavage Z-score (7.5 min): 0.592 (inactive) | furin cleavage Z-score (15 min): 0.698 (inactive) | furin cleavage Z-score (30 min): 0.31 (inactive)

CAKQKALGLLAGNASASA [HC1025]
furin cleavage Z-score (7.5 min): -0.454 (inactive) | furin cleavage Z-score (15 min): 1.56 | furin cleavage Z-score (30 min): 0.147 (inactive)

CALLLAAGVGAGNASASA [HC1659]
furin cleavage Z-score (7.5 min): -1.34 (inactive) | furin cleavage Z-score (15 min): -0.972 (inactive) | furin cleavage Z-score (30 min): 0.0513 (inactive)

CADREVVTSTAGNASASA [HC2293]
furin cleavage Z-score (7.5 min): 0.73 (inactive) | furin cleavage Z-score (15 min): -0.878 (inactive) | furin cleavage Z-score (30 min): 0.0278 (inactive)

CANVDQDLVGAGNASASA [HC712]
furin cleavage Z-score (7.5 min): -0.364 (inactive) | furin cleavage Z-score (15 min): -0.928 (inactive) | furin cleavage Z-score (30 min): 0.183 (inactive)

CARHRRTPDRAGNASASA [FS-2555]
furin cleavage Z-score (7.5 min): 3.94 (active) | furin cleavage Z-score (15 min): 6.66 (active) | furin cleavage Z-score (30 min): 4.45 (active)

CARHRRQIDRAGNASASA [FU5]
furin cleavage Z-score (7.5 min): 8.52 (active) | furin cleavage Z-score (15 min): 9.09 (active) | furin cleavage Z-score (30 min): 7.54 (active)

CARHRARSVRAGNASASA [HC1621]
furin cleavage Z-score (7.5 min): 5.03 (active) | furin cleavage Z-score (15 min): 5.34 (active) | furin cleavage Z-score (30 min): 5.83 (active)

CARALAHGVRAGNASASA [HC235]
furin cleavage Z-score (7.5 min): -1.61 (inactive) | furin cleavage Z-score (15 min): -0.489 (inactive) | furin cleavage Z-score (30 min): -0.193 (inactive)

CACSQHLPYIAGNASASA [HC1016]
furin cleavage Z-score (7.5 min): -1.19 (inactive) | furin cleavage Z-score (15 min): -4.19 (inactive) | furin cleavage Z-score (30 min): -2.45 (inactive)

CAGPLLCPAGAGNASASA [HC744]
furin cleavage Z-score (7.5 min): -0.656 (inactive) | furin cleavage Z-score (15 min): -1.61 (inactive) | furin cleavage Z-score (30 min): -1.61 (inactive)

CATTPCSAHLAGNASASA [HC2478]
furin cleavage Z-score (7.5 min): 0.336 (inactive) | furin cleavage Z-score (15 min): 0.111 (inactive) | furin cleavage Z-score (30 min): -0.164 (inactive)

CAVVCCSESYAGNASASA [HC2052]
furin cleavage Z-score (7.5 min): -0.759 (inactive) | furin cleavage Z-score (15 min): -0.905 (inactive) | furin cleavage Z-score (30 min): -0.208 (inactive)

CAIPCRSIRDAGNASASA [FS-668]
furin cleavage Z-score (7.5 min): 4.89 (active) | furin cleavage Z-score (15 min): 6.2 (active) | furin cleavage Z-score (30 min): 5.07 (active)

CAQRRRSIRDAGNASASA [FS-287]
furin cleavage Z-score (7.5 min): 14.8 (active) | furin cleavage Z-score (15 min): 16.3 (active) | furin cleavage Z-score (30 min): 11.3 (active)

CAQRRRPTRPAGNASASA [FS-371]
furin cleavage Z-score (7.5 min): -1.13 (inactive) | furin cleavage Z-score (15 min): 0.703 (inactive) | furin cleavage Z-score (30 min): -0.42 (inactive)

CASTTCSAHLAGNASASA [HC2518]
furin cleavage Z-score (7.5 min): -0.961 (inactive) | furin cleavage Z-score (15 min): -1.68 (inactive) | furin cleavage Z-score (30 min): -0.439 (inactive)

CAKTSERSQPAGNASASA [HC186]
furin cleavage Z-score (7.5 min): 2.56 | furin cleavage Z-score (15 min): -0.461 (inactive) | furin cleavage Z-score (30 min): 0.776 (inactive)

CAKTSRSRRRAGNASASA [FS-1225]
furin cleavage Z-score (7.5 min): 5.45 (active) | furin cleavage Z-score (15 min): 6.99 (active) | furin cleavage Z-score (30 min): 6.15 (active)

CADPSRSRRRAGNASASA [FS-1448]
furin cleavage Z-score (7.5 min): 0.778 (inactive) | furin cleavage Z-score (15 min): 3.15 | furin cleavage Z-score (30 min): 3.47

CARVKRSRRRAGNASASA [FS-2839]
furin cleavage Z-score (7.5 min): 10.1 (active) | furin cleavage Z-score (15 min): 10.8 (active) | furin cleavage Z-score (30 min): 9.23 (active)

CAGESRSRRRAGNASASA [FS-329]
furin cleavage Z-score (7.5 min): 2.73 | furin cleavage Z-score (15 min): 3.06 | furin cleavage Z-score (30 min): 3.66 (active)

Reference: the supplement of paper PMC3545927
